# Test results as given in the OligoGym collection.
# Biological target: IGFBP7
# Assay: pooled miR-30 sensor sort-seq; sequence = guide strand
# Details: shRNA
# Also: reference of the scale not given here.
row,Sequence,sensor-assay potency score (higher = more potent)
1,TATAACTAAAGTGTTAGTGGAT,0.0715
2,TATGGAAGGACCTTGCTCGCAG,0.0924
3,TTTATTTTGTATTTCTCTGTGT,0.392
4,TAGAGGAGATACCAGCACCCAG,-1.77
5,TATTTCTCTGTGTAAAACCAGT,-0.876
6,TTTTTGCTGATGCTGAAGCCTG,-1.34
7,TGTCCTTTGAACTCCATAGTGA,-0.0168
8,TTATTTTGTATTTCTCTGTGTA,0.738
9,ATATTCTCCAGCATCTTCCTTA,0.0623
10,TTGCACACGCACACGCCGCTTA,-0.533
11,TCCATGACTACTTTTAACCATG,-1.58
12,TAGTCTTGATGTGTGATCTTTA,-0.24

# Biological target: IGLL1
# Assay: as above
# Details: shRNA
row,Sequence,sensor-assay potency score (higher = more potent)
1,TGAGACACACCAGTGTAGCCTT,0.221
2,TACCACGGCCAGACCCAGCAGC,-0.916
3,TGCAGCTGTTGGGCGCAGCAGG,-1.51
4,TGGACCGGCTGCTTCCTCCAGG,-1.11
5,TTGTTGTTGCTCTGTTTGGAGG,-1.19
6,TCACCGTCAAGATTCCCGGATA,-1.01
7,TACTTGTTGTTGCTCTGTTTGG,-0.977
8,TCAGGTAGCTGCTGGCCGCGTA,-0.554
9,TTGGGCTGACTTAAAACGGTGA,-0.209
10,AGACACACCAGTGTAGCCTTGT,-0.487
11,TAGCCTTGTTGGCTTGGAGCTC,-0.995
12,TGCTCTGCGATGCAGCTGTTGG,-1.49
